# According to PubChem BioAssay AID1851 (National Center for Advancing Translational Sciences (NCATS), 2009):
# “And” between values parts separate entries of the source, which are not always exact repeats. Equal entries are not always repeated. Screen size: about 16,000 compounds; about 4,000 (25%) were called active. Another 26% or so got no clear call; they are omitted. The list is a sample of the results. Unmarked numbers belong to inactive results. Calls come from the whole dose curve; as a rule, active = well fitted curve in the direction sought with a large enough effect; inconclusive = small, poorly fitted or top-dose-only effect, or effect the other way; inactive = no such curve, though single readings can be large or run the other way.
# Target: Cytochrome P450 2C9 (Homo sapiens) (UniProt P11712)
# Sequence (P11712 whole entry, looked up): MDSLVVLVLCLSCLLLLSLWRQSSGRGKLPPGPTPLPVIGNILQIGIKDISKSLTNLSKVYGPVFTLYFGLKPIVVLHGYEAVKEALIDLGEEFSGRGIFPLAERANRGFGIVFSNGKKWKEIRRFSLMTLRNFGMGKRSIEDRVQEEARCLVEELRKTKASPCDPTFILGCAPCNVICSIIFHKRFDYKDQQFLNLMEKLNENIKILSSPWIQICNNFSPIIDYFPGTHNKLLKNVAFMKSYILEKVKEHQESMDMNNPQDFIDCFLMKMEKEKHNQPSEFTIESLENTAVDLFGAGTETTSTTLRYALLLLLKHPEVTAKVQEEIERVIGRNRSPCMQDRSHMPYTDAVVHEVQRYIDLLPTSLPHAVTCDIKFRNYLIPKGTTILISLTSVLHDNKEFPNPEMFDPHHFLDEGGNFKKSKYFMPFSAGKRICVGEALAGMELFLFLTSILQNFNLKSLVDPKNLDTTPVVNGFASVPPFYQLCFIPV
# Assay: Cytochrome panel assay with activity outcomes
# Conditions: recombinant CYP, pro-luciferin dealkylation, luminescence, p450-cyp2c9; series mostly up to 57.1 µM; activity, negative = inhibition: at the top concentration
# % is set by controls: 0 for no effect and ±100 for the full control effect.
Compound,"activity, negative = inhibition",AC50
COc1ccccc1-c1cncnc1Nc1ccc(F)cc1,-21.5% [at 2.29 µM],
CN(C)CCn1c(CO)nc2c1c(=O)n(C)c(=O)n2C,0.0092% [at 11.4 µM],
N#Cc1cccc(-c2ccc3ncnc(NC4CCNCC4)c3c2)c1,10.5% [at 2.29 µM],
CC(C)Cn1c(-c2nn(C)cc2Cl)n[nH]c1=S,-14.2%,
Cc1ccc(C(=O)NC(=S)NCC2CCCO2)cc1 (stereo not drawn),,7.94 µM (active)
Cc1ccc2nc(Nc3ccccc3O)nc(-c3ccccc3)c2c1,,8.91 µM (active)
COc1ccc2[nH]cc(CCNc3ncnc4ccc(-c5cccc(C#N)c5)cc34)c2c1,,0.0631 µM (active)
O=C(c1cccc(F)c1)N1CCC2(CC1)CCN(c1ccc(-c3ccccc3)cc1)CC2,5.13%,
O=C(Nc1ccccc1N1CCOCC1)c1cnccn1,,2 µM (active)
Cc1n[nH]c(=O)n1-c1cccc(C(F)(F)F)c1,-26.8%,
c1cncc(CNc2ncncc2-c2cccnc2)c1,4.39% [at 2.29 µM],
CN(C(=O)CCCOc1ccc2[nH]c(=O)ccc2c1)C1CCCCC1,25.2%,
CCN(CC)S(=O)(=O)c1ccc(C(=O)Nc2ncn(Cc3ccccc3)n2)cc1,,11.2 µM (active)
COc1ccc(O[C@H]2C=C[C@@H](c3ccccc3)O[C@H]2COC(=O)CC/C(C)=N/O[C@@H]2O[C@H](COC(C)=O)[C@H](OC(C)=O)[C@H](OC(C)=O)[C@H]2OC(C)=O)cc1,-25.6% [at 11.4 µM],
Cc1ccc(S(=O)(=O)Nc2nc3ccccc3nc2N2CCc3ccccc3C2)cc1,,0.251 µM (active)
Cc1cccc(C(=O)N2CCN(c3ccc([N+](=O)[O-])c(NCc4ccco4)c3)CC2)c1,,3.55 µM (active)
CSc1nnnc2ccccc12,14.9% [at 11.4 µM],
O=C(O)c1cccc(C(=O)O)c1S(=O)Cc1ccccc1 (stereo not drawn),7.56% [at 11.4 µM],
CN(Cc1ccco1)c1ccnc(-c2ccccc2C(F)(F)F)n1,-4.94% [at 2.29 µM],
Cc1ccc(OCC(=O)NNC(=O)c2cccnc2)cc1,0.128%,
Cc1ccc(OCCCN2C(=O)C(=O)c3cccc(C)c32)cc1,,8.91 µM (active)
CCOc1ccc(C2C(C(=O)O)c3ccccc3C(=O)N2CCN2CCOCC2)cc1 (stereo not drawn),7.76%,
Cc1cc([N+](=O)[O-])ccc1-c1ccc(C2Nc3ccccc3C(=O)N2O)o1 (stereo not drawn),,2.82 µM (active)
COCCn1nc2cc(C(=O)NCc3cc(C(F)(F)F)cc(C(F)(F)F)c3)ccc2c1OC,-29.5%,
O=C(c1ccccc1)c1nc2ccccc2n(CCCn2c(=O)c(C(=O)c3ccccc3)nc3ccccc32)c1=O,,0.2 µM (active)
Cc1cccc(CNc2nc(-c3ccoc3)nc3ccccc23)c1,-6.69% [at 2.29 µM],
Cn1c(=O)cc(OCCCC(=O)N2CCN(c3ccccc3)CC2)c2ccccc21,,2.51 µM (active)

Compound,"activity, negative = inhibition",AC50
COc1ccc(CNc2ccnc(-c3ccc(C(=O)N(C)C)cc3)n2)c(OC)c1,-2.88% [at 2.29 µM],
COC(=O)N1CCC2(CCN(Cc3cc(C(F)(F)F)cc(C(F)(F)F)c3)CC2)CC1,-4.53%,
Cc1ccc(CS(=O)(=O)CCC(=O)NCc2ccccn2)cc1,-25.1%,
CCCc1ccc(-c2cc(C(=O)NN3CCOCC3)c3ccccc3n2)cc1,,2.51 µM (active)
COc1cccc(N2C(=O)C(CC(=O)Nc3ccccc3)N(C3CCCCC3)C2=O)c1 (stereo not drawn),,8.91 µM (active)
CCOC(=O)c1c(C)nc2c(c1-c1ccccc1)C(=O)CCC2,,17.8 µM (active)
O=C1C[C@@H](O)[C@@H](O)[C@H]2[C@@H]3C(=O)N(C[C@@H]4CCCO4)C(=O)[C@@H]3CC[C@H]12,21.7% [at 11.4 µM] and 13.9% [at 11.4 µM],
COc1ccc(Oc2nc3ccccc3nc2C(F)(F)F)cc1,,7.94 µM (active)
CO[C@H]1COC(=O)[C@@H](C)COC(=O)[C@@H](Cc2ccccc2)NC(=O)C/C=C\[C@H]1C,5.22% [at 11.4 µM],
Cc1cc(=O)[nH]c(-n2[nH]c3c(c2=O)CCCC3)n1,-22.4%,
COc1ccc(C(=O)N2CCC3(CCCN(C(=O)Nc4cccc(F)c4)C3)CC2)cc1,-11.2%,
CCN(C1CCCCC1)S(=O)(=O)c1ccc(S(=O)(=O)NCc2ccncc2)cc1,,0.0398 µM (active)
CN1C[C@H](c2ccccc2)C(O)([C@]2(c3ccccc3)CN(C)C[C@@H](c3ccccc3)C2=O)[C@H](c2ccccc2)C1 (stereo partly drawn),5.9% [at 11.4 µM],
Cc1cnc(CNc2ncncc2-c2ccccc2Cl)cn1,28.2% [at 2.29 µM],
COc1ccc(Nc2ncc(C(=O)N3CCN(c4ccc(F)cc4)CC3)c3ccccc23)cc1,,2.24 µM (active)
CN1C2C=C(N(CCc3c[nH]c4ccccc34)C(=O)c3ccc(Cl)cc3)CC1CC2 (stereo not drawn),,1.78 µM (active)
COc1ccc(-c2ccc(=N)n(CCCC(=O)O)n2)cc1,,3.16 µM (active)
Cn1c2c(c(=O)n(C)c1=O)CN(CCN1CCNCC1)CN2,-8.52%,
COc1cccc(C2C(C(=O)c3cc4ccccc4o3)=C(O)C(=O)N2c2cc(C)on2)c1OC (stereo not drawn),,14.1 µM (active)
O=S(=O)(O)c1ccc(-c2nnc(-c3ccccn3)nc2-c2ccc(S(=O)(=O)O)o2)o1,-9.22% [at 11.4 µM],
Cn1c(=O)c2[nH]c([C@@H]3CC(=O)C[C@H](c4nc5c([nH]4)c(=O)n(C)c(=O)n5C)N3)nc2n(C)c1=O,2.38% [at 11.4 µM],
Cc1ccc(CNC(=O)Cn2cncn2)cc1,-26.5%,
c1ccc(-c2nc(-c3cccs3)[nH]c2-c2ccccc2)cc1,,6.31 µM (active)
O=C(COc1ccc(/C=N/NC(=O)c2ccccc2)cc1)Nc1ccc([N+](=O)[O-])cc1,-5.73%,
Cc1ccccc1NC(=O)C(C)c1cccc(C(=O)c2ccccc2)c1 (stereo not drawn),,3.16 µM (active)
Cc1ccc(-c2ccc(CCC(=O)O)n2CC2CCCO2)cc1 (stereo not drawn),-16.3%,
